NadD block: inhibitors of Staphylococcus aureus NadD; purified NadD enzyme, colorimetric absorbance read-out; inhibition, % at 20 µM; 0.78% of 360,000 active; in the data active = inhibition above about 26%
PP1 inh: blocks human PP1-alpha phosphatase, a PP5 counter-screen; inhibition, % at 6.7 µM; 0.9% of 320,000 active; purified PP1alpha, OMFP fluorescence; P62136; AID 2235;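 active = inhibition above the mean inhibition of all tested compounds plus 3 SD, computed separately for each screening campaign, cut at about 15% in these data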
Beta2AR agonist: human beta-2 adrenergic receptor agonism by FAP; P07550; Am2.2-beta2AR cells, FAP receptor internalization, flow cytometry; response, % (concentration not given with the values); 0.43% of 340,000 active;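 active = response above a set limit, near 3 SD of response in nonfluorescent compounds, cut at about 42% in these data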
Target sequence (P07550 whole entry, looked up): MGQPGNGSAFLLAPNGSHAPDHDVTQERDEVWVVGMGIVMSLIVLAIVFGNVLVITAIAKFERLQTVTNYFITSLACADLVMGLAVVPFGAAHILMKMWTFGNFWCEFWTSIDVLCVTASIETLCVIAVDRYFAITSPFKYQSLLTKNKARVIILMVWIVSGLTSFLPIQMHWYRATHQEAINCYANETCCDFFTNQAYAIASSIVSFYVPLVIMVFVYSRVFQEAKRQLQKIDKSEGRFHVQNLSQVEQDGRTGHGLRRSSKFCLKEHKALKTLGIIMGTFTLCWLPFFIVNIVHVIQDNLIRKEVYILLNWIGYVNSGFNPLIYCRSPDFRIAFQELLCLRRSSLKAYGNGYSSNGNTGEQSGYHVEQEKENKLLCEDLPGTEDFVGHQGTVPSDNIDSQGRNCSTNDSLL
GRK2 aptamer HTS: blocks RNA aptamer binding to human GRK2. AID 488847. inhibition of aptamer binding, % at 10 µM. P25098. 0.59% of 330,000 active. bead flow cytometry, FAM-aptamer displacement from GRK2;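 active = inhibition of aptamer binding above 40%, roughly 3 SD of noise, on plates passing a quality check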;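 also: median bead fluorescence of bound FAM aptamer so fluorescent compounds give negative values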
Granule exo inh: blocks lytic granule exocytosis; inhibition, % at 10 µM; AID 651702; TALL-104 LAMP-1 surface exposure, flow cytometry; cells stimulated with thapsigargin and PMA; 0.66% of 360,000 active;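 active = inhibition above about 55%, limit read from the data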
Granule exo CP1: blocks lytic granule exocytosis; shares compounds with Granule exo inh; TALL-104 cells, LAMP-1 externalization, flow cytometry; stimulated with PMA plus thapsigargin; inhibition, % at 10 µM; 11% of 1,500 active; in the data active = inhibition above about 60%;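 also: 0% = stimulated vehicle wells and 100% = unstimulated wells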
Numbers without * were called inactive. A selection: hits, their analogues and other compounds. The true share with any hit is near 2.9%.

`CCCC1=Nc2cc(C(=O)N3CCN(c4ccccn4)CC3)ccc2Sc2ccc(C)cc21` gave NadD block 18, PP1 inh 12, Beta2AR agonist 2, GRK2 aptamer HTS 6, Granule exo inh 70* and Granule exo CP1 -4.
For Clc1ccc(-c2noc3c2-c2nc(Cc4cccc5ccccc45)sc2CC3)cc1 the results were NadD block -6, PP1 inh 3, Beta2AR agonist 2, GRK2 aptamer HTS 0, Granule exo inh 74* and Granule exo CP1 -13.
`Cc1ccc2c(Cl)cc(Cl)c(OCc3c(C)noc3C)c2n1` gave NadD block 0, PP1 inh 1, Beta2AR agonist -7, GRK2 aptamer HTS 2, Granule exo inh 59* and Granule exo CP1 -4.
COc1ccc(Nc2nc(-c3sc(C)nc3C)cs2)cc1 was read as NadD block -6, PP1 inh 0, Beta2AR agonist -11, GRK2 aptamer HTS 0, Granule exo inh 82* and Granule exo CP1 1.
For COc1ccccc1C(=O)Nc1c2c(nn1-c1cccc(C)c1C)CS(=O)(=O)C2 the results were NadD block -6, PP1 inh 0, Beta2AR agonist -10, GRK2 aptamer HTS 0, Granule exo inh 71* and Granule exo CP1 -1.
Screening Cc1nc2ccccc2c2oc(C(=O)N3CCN(C(=O)c4ccco4)CC3)cc12 returned NadD block 1, PP1 inh -4, Beta2AR agonist -16, GRK2 aptamer HTS 1 and Granule exo inh -3.
Screening O=C(N/N=C/c1ccncc1)c1cc2ccccc2cc1O returned NadD block -1, Beta2AR agonist 8, GRK2 aptamer HTS 4 and Granule exo inh 29.
For O=C(NCc1cccnc1)/C(=C\c1ccc(-c2ccc(Br)cc2)o1)S(=O)(=O)c1ccccc1 the results were NadD block 0, PP1 inh 5, Beta2AR agonist 35, GRK2 aptamer HTS 0, Granule exo inh 83* and Granule exo CP1 54.
`CC(C)CC(=O)Nc1ccc2c3c(cccc13)CC2` gave NadD block 2, PP1 inh -4, Beta2AR agonist 9, GRK2 aptamer HTS 1 and Granule exo inh -4.
For CC1Sc2ccc(C(=O)N(CCc3ccccc3)Cc3ccccc3)cc2NC1=O (centres undefined) the results were NadD block 5 and Granule exo inh 1.
For O=C(CCCn1c(=O)[nH]c2ccsc2c1=O)Nc1ccc(F)cc1 the results were NadD block -1, PP1 inh 7, Beta2AR agonist 19, GRK2 aptamer HTS 2 and Granule exo inh -4.
Screening CC(C)(C)C(=O)NC(=O)Nc1ccccc1C(F)(F)F returned NadD block -6, PP1 inh -3, Beta2AR agonist 1, GRK2 aptamer HTS 2, Granule exo inh 109* and Granule exo CP1 -9.
For CCOC(=O)COc1ccccc1C(=O)c1cnn(-c2ccccc2)c1 the results were NadD block -5, PP1 inh 2, Beta2AR agonist 0, GRK2 aptamer HTS 0, Granule exo inh 62* and Granule exo CP1 -9.
`COCc1cc(C)nc2sc(C(=O)Nc3ccc(C(=O)OC)cc3)c(N)c12` gave NadD block -9, PP1 inh -4, Beta2AR agonist -3, GRK2 aptamer HTS 2, Granule exo inh 85* and Granule exo CP1 -6.
`Nc1nc(-c2ccccn2)nc(N)c1Cc1ccccc1F` gave NadD block -1, PP1 inh 14, Beta2AR agonist 2, GRK2 aptamer HTS 0 and Granule exo inh 0.
`Nc1ncnc2c1cnn2C1CCCCC1` gave NadD block -6, PP1 inh -4, Beta2AR agonist -4, GRK2 aptamer HTS 0 and Granule exo inh -3.
Screening CCOC(=O)CC1c2nc3ccccc3cc2CN1C(=O)OCC (centres undefined) returned NadD block 2 and Granule exo inh 0.
`Cc1ccc(C(=O)N/C(=C\c2ccc(-c3ccc(Br)cc3)o2)C(=O)NCCCN(C)C)cc1` gave NadD block -2, PP1 inh 3, Beta2AR agonist 41, GRK2 aptamer HTS 0, Granule exo inh 75* and Granule exo CP1 99*.
`CCCCC(CC)CO` (centres undefined) gave NadD block 1, Beta2AR agonist 4, GRK2 aptamer HTS 1 and Granule exo inh 1.
`O=C1C2C3C=CC(C4CC34)C2C(=O)N1/N=C/c1cccs1` (centres undefined) gave NadD block 3, PP1 inh -2, Beta2AR agonist -15, GRK2 aptamer HTS 4 and Granule exo inh -12.
`CCOC(=O)C1(Cc2ccccc2)CCN(Cc2cc(OC)c3c(c2)OCO3)CC1` gave NadD block -11, PP1 inh 1, Beta2AR agonist 1, GRK2 aptamer HTS 0, Granule exo inh 60* and Granule exo CP1 -4.
`O=C(NCC1CCCO1)C1CCCN(S(=O)(=O)c2cc(Cl)ccc2Cl)C1` (centres undefined) gave NadD block 2, PP1 inh -2, Beta2AR agonist -15, GRK2 aptamer HTS 0 and Granule exo inh -2.

High-throughput results as filed in PubChem BioAssay.
